Assay outcomes deposited in PubChem BioAssay by National Center for Advancing Translational Sciences (NCATS).
A selection: hits, their analogues and other compounds. The true share with any hit is near 3.3%.
LmPK inh = qHTS Assay for Inhibitors of Leishmania Mexicana Pyruvate Kinase (LmPK); Q27686; purified LmPK, Kinase-Glo ATP luminescence, 1 h; Potency, µM (top dose mostly 57.5 µM), without a hit: at the top dose activity change, negative = inhibition, usual class: inhibitors; 290,000 compounds, 0.37% hits; AID 1721, 2009
Target sequence (Q27686 whole entry, looked up): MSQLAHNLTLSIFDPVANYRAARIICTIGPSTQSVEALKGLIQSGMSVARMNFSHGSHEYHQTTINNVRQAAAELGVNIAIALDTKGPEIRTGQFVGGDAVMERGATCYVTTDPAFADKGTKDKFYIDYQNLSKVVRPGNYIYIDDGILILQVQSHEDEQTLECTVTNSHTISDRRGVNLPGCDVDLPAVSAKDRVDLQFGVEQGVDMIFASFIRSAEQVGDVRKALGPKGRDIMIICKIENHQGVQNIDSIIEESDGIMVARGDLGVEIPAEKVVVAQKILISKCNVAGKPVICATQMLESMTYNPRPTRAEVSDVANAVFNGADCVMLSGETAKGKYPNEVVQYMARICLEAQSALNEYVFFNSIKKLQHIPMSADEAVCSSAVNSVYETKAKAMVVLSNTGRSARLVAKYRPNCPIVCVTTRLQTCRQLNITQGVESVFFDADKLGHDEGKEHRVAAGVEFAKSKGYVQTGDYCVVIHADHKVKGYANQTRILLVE
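Screened at intermediate enzyme activity to detect both inhibitors and activators: LmPK at 0.1 nM, with a 0.5 nM enzyme column as activation reference. PEP 0.5 mM, ADP 0.1 mM; ATP detected by luminescence after 1 h.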
Sm TGR block = qHTS Assay for the Inhibitors of Schistosoma Mansoni Peroxiredoxins; purified TGR, DTNB reduction, TNB absorbance 405 nm; AID 485364, 2010; Schistosoma mansoni thioredoxin glutathione reductase (TGR), Q962Y6; 360,000 compounds, 3% hits; Potency, µM (titrated, usually from 114 µM), inactives show at the top dose activity change, negative = inhibition, hits mostly inhibitors; also: nearly all actives have a fitted effect of over 60% in size
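Kinetic colorimetric format: TGR-catalysed, NADPH-driven DTNB reduction monitored via TNB absorbance. Enzyme dispensed at 20 nM; compound exposure 15 min at room temperature before reaction start.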
TbPYK inhibitor = qHTS of Trypanosoma Brucei Inhibitors. 410,000 compounds, 0.12% hits. AID 624173, 2012. TbPYK enzyme, Kinase-Glo Plus ATP luminescence, 45 min. Potency, µM (top dose mostly 76.8 µM), inactives show at the top dose activity, negative = inhibition, usual class: inhibitors. pyruvate kinase (Trypanosoma brucei), Q57TT1; also: nearly all actives have a fitted effect of over 50% in size
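Assay buffer: 50 mM TEA pH 7.2, 100 mM KCl, 10 mM MgCl2, 0.05% BSA, 0.01% Tween-20. Pyruvate kinase from T. brucei plus substrate met compound, then ADP (130 uM final). Luminescence was read post 45 min RT.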
RE007 growth inh = qHTS Assay for Inhibitors of the HIV-1 protein Vpr | S. pombe RE007 Vpr strain, BacTiter-Glo ATP luminescence, 24 h | Potency, µM (top dose mostly 92.2 µM), inactives show at the highest dose activity change, negative = less growth, hits mostly inhibitors | 360,000 compounds, 0.21% hits | AID 651644, 2012; active = well fitted falling curve with a large enough effect; inconclusive = small, poorly fitted or top-dose-only effect; inactive = no such curve, though single readings can be large or run the other way; also: nearly all actives have a fitted effect of over 50% in size
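Fission yeast strain RE007, carrying one chromosomally integrated HIV-1 vpr copy, was seeded at OD 0.01 in PMG+AL medium with 23 nL pinned compound. After 24 h at 30 °C and 99% humidity, viability was read by BacTiter-Glo luminescence.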
Giardia FBPA inh = qHTS Assay for Inhibitors of Fructose-1,6-bisphosphate Aldolase from Giardia Lamblia. purified Giardia FBPA. 290,000 compounds, 0.71% hits. A8B2U2. Potency, µM (series often up to 59.6 µM), for inactives: top-dose activity, negative = inhibition, actives largely listed as inhibitors; also: nearly all actives have a fitted effect of over 55% in size
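Giardia FBPA (40 nM reagent) was preincubated 10 min at RT with compound (up to 57.5 uM final), then substrate plus GAPDH/TPI/NAD/arsenate coupling system with diaphorase/resazurin was added; resorufin fluorescence (525/598 nm) was read after 20 min.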
* marks the source's active call; other numbers are inactive results; ? = inconclusive; . = no result given; [ ] = another dose, or the depositor's remark. Unless noted, calls follow the shape of the dose curve; as a rule, active = well fitted curve in the direction sought with a large enough effect; inconclusive = small, poorly fitted or top-dose-only effect, or another doubt; inactive = no such curve, though single readings can be large; an effect the other way counts as inactive or inconclusive. % is scaled to controls: 0 for no effect and ±100 for the full control effect; potency is read from the fitted curve at half-maximal effect.

SMILES	LmPK inh	Sm TGR block	TbPYK inhibitor	RE007 growth inh	Giardia FBPA inh
C=C1C(=O)O[C@@]23[C@H]1CC[C@@H](C)[C@@H]2CC[C@@]1(C)O[C@@H]31	.	.	7.4%	-5.2%	.
COc1ccc2nc(NC(=O)c3ccoc3C)sc2c1	5.01µM*	2.3%	?	?	4.7%
O=C(CN1CCN(Cc2ccccc2F)C1=O)NCc1ccco1	0.7%	28.2µM*	2.7%	-2.4%	4.2%
Cc1oc(-c2ccccc2)nc1CS(=O)CC(=O)O (configuration not stated)	4.5%	-7.6%	-0.5%	8.4%	16.7%
CC1=CC(c2ccc(Cl)cc2)n2nc(NC(=O)CCCC(=O)O)nc2N1 (configuration not stated)	-9.6%	22.4µM*	-2.5%	7.8%	-13.8%
Cc1ccc2nc(-c3ccccn3)oc2c1	15.8µM*	19.3%	-25.0%	?	-4.4%
C=CCC1(CC=C)CCCN1C(=O)CC1C(=O)NCCN1Cc1cccc(OC)c1 (configuration not stated)	8.3%	?	0.9%	-10.0%	-12.3%
CC1(C)Cc2c(C#N)c(N)sc(=S)c2CO1	4.3%	?	-9.7%	1.5%	?
NC(=O)Nn1c(CCC(=O)O)ccc1-c1ccc(Cl)cc1	-0.5%	-32.2%	-3.3%	-18.0%	2.1%
COc1ccc2c(c1)CCc1c(C(=O)Nc3c(C)nn(Cc4ccc(Cl)cc4)c3C)noc1-2	.	-26.2%	-3.7%	.	.
COC(=O)c1c(N2C(=O)[C@H]3[C@@H](C2=O)[C@]2(C(=O)Nc4c2ccc(C)c4C)N2CCC[C@@H]32)sc(C)c1C	-10.0%	56.2µM*	-4.3%	.	-10.0%
COc1cccc(CNc2nc3cc(C(C)=C(C)C)sc3c(=O)n2C)c1	.	.	?	4.7%	.
CC(=O)Nc1cc2c(c([N+](=O)[O-])c1C)C(C)(C)CC2(C)C	.	.	-4.3%	-10.0%	.
COc1ccc(C(=O)NC(=S)Nc2ccc(CN3CCOCC3)cc2)cc1	1.9%	22.4µM*	-1.7%	-13.8%	-10.0%
C=CS(=O)(=O)c1sc(Cl)c(N2CCOCC2)c1[N+](=O)[O-]	-2.3%	0.1µM*	-5.7%	-25.3%	-3.1%
CC1(C)c2ccccc2N2CC(=O)NC21/C=C/c1ccco1 (configuration not stated)	-2.9%	7.94µM*	-16.9%	-8.1%	-24.7%
Cc1ccc(S(=O)(=O)CC(=O)Nc2nc3ccccc3s2)cc1	0.7%	-1.5%	5.7%	-19.1%	8.9%
COc1cc(/C=C/c2sc3ccccc3[n+]2CCCS(=O)(=O)[O-])ccc1O	15.8µM*	?	?	?	?
CCCCOc1ccc(SCCCN2CCOCC2)cc1	.	.	-4.5%	-9.6%	.
CC(=O)Nc1cc(Br)ccc1O	4.4%	0.0%	-5.3%	3.5%	-8.7%
CNC(=S)Nc1ccc(OC)c(OC)c1	3.6%	-14.2%	-4.0%	1.2%	-26.1%
O=C(NCc1ccccc1F)C1CCN(Cc2cc3ccccc3n2Cc2cccc(Cl)c2)CC1	.	12.6µM*	-5.5%	.	.
CN(C)CCn1nnnc1SCC1=C(C(=O)O)N2C(=O)[C@@H](NC(=O)Cc3csc(N)n3)[C@H]2SC1	.	31.6µM*	3.3%	9.1%[18.4 µM]	.
Nc1ccc(O)c(C(=O)O)c1	.	.	-12.1%	.	3.54µM*
CCCCCOc1ccc(C(=O)CCN2CCOCC2)cc1	1.7%	3.98µM*	-5.0%	17.8µM*	-8.8%
SMILES	LmPK inh	Sm TGR block	TbPYK inhibitor	RE007 growth inh	Giardia FBPA inh
CCOc1ccc(C(=O)CCC(=O)N(CC)CC(=O)Nc2c(F)cccc2F)cc1	.	-26.6%	-1.7%	8.0%	.
OCCCc1nc2n(n1)C(c1ccccc1Cl)C=C(c1cccs1)N2 (configuration not stated)	-0.3%	28.2µM*	?	2.0%	-29.5%
O=C(c1cccs1)n1nc(-c2ccco2)nc1SCc1ccccc1	0.8%	-12.3%	5.4%	-6.9%	-7.1%
COCCCn1c(-c2ccc(Cl)cc2)n[nH]c1=S	?	7.3%	?	-2.1%	0.2%
Cc1cc(C)c(S(=O)(=O)NCC(c2ccco2)S(=O)(=O)c2cccs2)c(C)c1 (configuration not stated)	.	0.282µM*	-3.9%	.	.
O=C(COC(=O)/C=C/c1ccc(Br)o1)NCCCN1CCCC1=O	0.7%	31.6µM*	3.3%	-19.4%	-0.5%
CN(C(=O)c1cc(S(=O)(=O)N2CCOCC2)cs1)c1ccccc1	-2.8%	0.8%	7.0%	-12.4%	2.9%
c1ccc(Cn2c(SCc3nc4ccccc4s3)nnc2-c2ccco2)cc1	3.5%	12.6µM*	28.2µM*	-13.0%	-2.0%
CC(=O)NC(c1ccco1)c1cc(Cl)c2ccc(N(C)C)nc2c1O (configuration not stated)	.	3.98µM*	.	.	.
O=C1/C(=C/c2cccnc2)SC(=S)N1CC1CCCO1 (configuration not stated)	-0.7%	-10.0%	-2.8%	6.2%	4.5%
Cc1cc(NC(=O)c2ccccc2F)n(-c2nc3ccccc3[nH]2)n1	0.8%	5.2%	0.9%	17.7%	10.2%
Cc1ccc(C(=O)COC(=O)c2cccs2)cc1	?	-5.1%	-13.8%	-25.1%	4.8%
Cc1cnc(C(=O)Nc2ccccc2F)cn1	17.8µM*	0.0%	-27.2%	-16.3%	6.7%
COCCCNc1oc(COc2ccc(Cl)cc2Cl)nc1C#N	9.9%	20µM*	2.2%	11.1%	-1.2%
O=C1c2ccccc2C(=O)N1CCc1nc2ccccc2c(=O)n1Cc1ccco1	10.5%	35.5µM*	-12.8%	-9.6%	6.6%
Clc1ccc(-c2nc3ccncc3[nH]2)cc1	14.1µM*	-1.5%	-24.4%	39.8µM*	-5.3%
O=C(Nc1ccc(-n2ccc(C(F)(F)F)n2)cc1)c1cccs1	-0.1%	-12.1%	-3.8%	-6.5%	.
COCCn1c(C)cc(O)c(C(c2ccc(F)cc2)N2CCC(C)CC2)c1=O (configuration not stated)	.	10µM*	-12.3%	.	.
COc1ccc(/C(C)=N/Nc2nc(C)c(C(C)=O)s2)cc1	0.2%	-5.7%	-0.8%	7.7%	-28.2%
